Experimental findings from PubChem BioAssay (NCI) are described below.

What all share (test): NCI-60 one-dose screen, 48 h (100 = growth as untreated, 0 = no growth, -100 = all killed)
Common to all, as to details: 10 µM unless noted

The test system of test [1] is SK-MEL-2 melanoma.
Test [2] concerns EKVX NSCLC.
Test [3] relates to SN12C renal.
The test system of test [4] is UO-31 renal.
Test [5] deals with TK-10 renal.
Test [6] relates to ACHN renal.
The test system of test [7] is CAKI-1 renal.
Test [8] relates to A498 renal.
For test [9], the system named is CCRF-CEM leukemia.
The test system of test [10] is MOLT-4 leukemia.
Test [11] has as its system SR leukemia.
Test [12] concerns RPMI-8226 leukemia.
The subject of test [13] is OVCAR-8 ovarian.
The subject of test [14] is OVCAR-5 ovarian.
In test [15] the test system is OVCAR-4 ovarian.
For test [16], the system named is SK-OV-3 ovarian.
Test [17] has as its system IGROV1 ovarian.
The subject of test [18] is OVCAR-3 ovarian.
Test [19] relates to HS 578T breast.
The subject of test [20] is NCI/ADR-RES ovarian.

The panel holds about 83,000 compounds, 20% with a hit somewhere; the sample as a whole holds those more often.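 The endpoint reported here, percent growth, reads 100 for growth as untreated, 0 for no net growth and -100 for all cells dead.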 A number with no mark means an inactive call. Activity calls are given as the source filed them. Rule for the calls: active = growth percent below 10; inactive = the rest.

In the case of `Cn1cc(-c2csc(-c3cn(CCO)c4ccc(F)cc34)n2)c2cccnc21`, the growth was 52.2% in test [1]; 57.4% in test [2]; 73.2% in test [3]; 70.7% in [4]; 47.7% in test [5]; 69.5% in test [6]. For the same compound, the growth was 78.4% in test [7]; 45.3% in test [8]; 44.4% in [9]; 46.7% in test [10]; 20.7% in test [11]; 62.6% in test [12]. Also, the growth in [13] is 75.9%; in test [14], 65.6%; in test [15], 36%; in test [16] it was 73%; in test [17], 51.9%; in [18], 49.7%. Further, the results for the growth in [19] and in [20] were 79.8% and 45.5%, respectively.
For `Cc1cccc(CN(Nc2ccccc2)c2ccccc2)n1`, the growth is 115% in test [1]; 79.4% in test [2]; 97.8% in [3]; 91.8% in [4]; 108% in test [5]; 102% in test [6]. Besides, the growth in test [7] is 87.3%; in test [8], 98%; in [9], 91.2%; in test [10], 91.1%; in [11], 93%; in [12], 96.3%. Further, the growth was 98.5% in [13]; 102% in [14]; 109% in test [15]; 104% in test [16]; 127% in test [17]; 99.5% in test [18]. Moreover, the growth was 109% in test [19] and 102% in [20].
`CN(C)C(=S)NN=C(c1ccccn1)c1ccccn1`: the growth in test [1] was 13.4%; in [2] it was -15.7% (active); in [3] it was 28.5%; in test [4] it was 20.7%; in test [5], 6.04% (active); in [6], 16.8%. Moreover, the growth in [7] was 30%; in test [8], -11% (active); in test [9], -34.3% (active); in test [10] it was -2.95% (active); in [11], -33.6% (active); in test [12], 17.8%. Besides, the growth was 33.1% in [13]; 59.1% in [14]; 21.5% in test [15]; 51% in test [16]; 16% in test [17]; 51.9% in test [18]. Moreover, the figures for the growth in [19] and in test [20] were 44.9% and 19.9%, respectively.
As for `C/C=C(/C)C(=O)O[C@@H]1CC(C)(C)CC2C34OC(=O)[C@@]21CC[C@@]3(C)[C@]1(C)CCC2C(C)(C)C(=O)CC[C@]2(C)C1C[C@@H]4O` (stereo not given in full), the growth in test [1] was 80.3%; in test [2], 50.1%; in [3] it was 83.7%; in test [4], 67.8%; in test [5], 73.2%; in test [6] it was 85.9%. The growth in test [7] is 59.6%; in test [8], 69.3%; in test [9], 36.3%; in test [10] it was 24.2%; in test [11] it was 28.5%; in [12], 26.2%. For the same compound, the growth in test [13] was 68.6%; in test [14] it was 95.3%; in test [15], 67.1%; in test [16], 87.8%; in [17], 72.6%; in test [18] it was 73.7%. For the same compound, the growth in test [19] is 78.3%; in [20] it was 77%.
Consider `CNC1=C([N+](=O)[O-])C(c2ccc(OC)cc2)C(C#N)=C(c2ccc[nH]2)O1` (stereo not given), for which the growth in [1] is 108%; in test [2], 99.7%; in test [3], 97.1%; in test [4], 89.3%; in test [5] it was 117%; in [6], 105%. The growth is 92.6% in test [7]; 96.8% in [8]; 43.1% in [9]; 108% in test [10]; 98.2% in test [11]; 96.2% in test [12]. Further, the growth was 99.8% in test [13]; 109% in test [14]; 92.8% in [15]; 102% in test [16]; 104% in test [17]; 107% in [18]. The growth in [19] is 98.1%; in [20] it was 110%.
Regarding `COc1cccc2cc(N(C)c3ncnc4ccccc34)ccc12`, the growth in test [1] was 30.1%; in test [2] it was 43.8%; in test [3] it was 20.9%; in [4] it was 25.4%; in test [5], 51%; in test [6], 6.07% (active). Further, the growth in test [7] was 10.8%; in test [8], -7.44% (active); in [9] it was 22%; in [10] it was 16.8%; in [11] it was 9.25% (active); in [12], -18.3% (active). In addition, the growth was 6.23% (active) in [13]; 54.3% in test [14]; 34.7% in test [15]; 33.9% in test [16]; 14.4% in test [17]; 6.13% (active) in [18]. For the same compound, the growth in [19] was 40.9%; in test [20] it was 8.39% (active).
On to `CCOC(=O)CC1CSC(N/N=C(/C)c2cccc(C(F)(F)F)c2)=N1` (stereo not given), for which the growth in [1] is 123%; in test [2], 89.3%; in test [3] it was 103%; in test [4], 80.2%; in test [5], 95.8%; in test [6] it was 106%. Besides, the growth in [7] was 91.6%; in [8], 97.4%; in test [9] it was 104%; in test [10], 95.8%; in [11], 99.6%; in test [12] it was 111%. Moreover, the growth in [13] is 102%; in test [14], 105%; in test [15] it was 94.1%; in test [16] it was 96.1%; in test [17], 94.5%; in test [18] it was 105%. Further, the growth in test [19] and in test [20] was 101% throughout.
